{
  "source": "PubChem BioAssay (NCATS)",
  "key": {"[1]": {"target": "Calcium and integrin-binding protein 1 (Homo sapiens) (UniProt Q99828)", "sequence (Q99828 whole entry, looked up)": "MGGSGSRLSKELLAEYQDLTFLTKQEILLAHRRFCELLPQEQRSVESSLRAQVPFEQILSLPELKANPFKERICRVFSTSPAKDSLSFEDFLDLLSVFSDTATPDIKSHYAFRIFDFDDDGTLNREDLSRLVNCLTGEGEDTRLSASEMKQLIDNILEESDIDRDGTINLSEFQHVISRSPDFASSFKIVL", "test": "Primary qHTS for Identification of Calcium Integrin Binding Protein 1 (CIB1) Competitor (AID 1508620); further: potency means the concentration at half of the fitted maximal effect", "summary_of_the_method": "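CIB1-GST (1 uM final) and compound incubated 15 min at room temperature before adding FITC-alphaIIb peptide tracer (100 nM final). Competition for binding read by fluorescence polarization (ex 480, em 540) after another 15 min at room temperature.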"}, "[2]": {"target": "Cytochrome P450 2C9 (Homo sapiens) (UniProt P11712)", "sequence (P11712 whole entry, looked up)": "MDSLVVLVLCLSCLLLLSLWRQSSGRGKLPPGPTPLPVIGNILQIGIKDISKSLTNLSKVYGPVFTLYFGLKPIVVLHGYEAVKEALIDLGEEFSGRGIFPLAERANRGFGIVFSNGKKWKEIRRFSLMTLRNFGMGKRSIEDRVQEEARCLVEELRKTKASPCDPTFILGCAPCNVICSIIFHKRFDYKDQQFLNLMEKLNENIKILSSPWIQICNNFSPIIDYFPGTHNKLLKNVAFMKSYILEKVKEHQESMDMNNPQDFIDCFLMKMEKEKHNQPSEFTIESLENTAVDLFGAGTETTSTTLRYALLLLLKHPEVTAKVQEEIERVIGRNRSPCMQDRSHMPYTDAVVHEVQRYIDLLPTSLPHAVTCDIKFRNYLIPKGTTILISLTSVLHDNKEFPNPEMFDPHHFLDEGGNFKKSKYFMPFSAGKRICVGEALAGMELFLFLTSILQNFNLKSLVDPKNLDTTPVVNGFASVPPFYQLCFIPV", "test": "Cytochrome P450 family 2 subfamily C member 9 (CYP2C9) small molecule antagonists: luciferase biochemical (cell-free) qHTS assay (AID 1645842; active means well fitted curve in the direction sought with a large enough effect in the repeat runs; an effect the other way counts as inactive or inconclusive; further: nearly all actives have a fitted effect of over 55% in size; further: potency means the concentration at half of the fitted maximal effect)", "summary_of_the_method": "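P450-Glo CYP2C9 system: proluciferin substrate with enzyme in mix containing 0.4% BSA, 10 min at room temperature, then NADPH regeneration solution added and incubated 1 h at 37C. Detection reagent stopped reaction; luminescence read after 20 min as RLU.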"}, "[3]": {"target": "Cytochrome P450 3A4 (Homo sapiens) (UniProt P08684)", "sequence (P08684 whole entry, looked up)": "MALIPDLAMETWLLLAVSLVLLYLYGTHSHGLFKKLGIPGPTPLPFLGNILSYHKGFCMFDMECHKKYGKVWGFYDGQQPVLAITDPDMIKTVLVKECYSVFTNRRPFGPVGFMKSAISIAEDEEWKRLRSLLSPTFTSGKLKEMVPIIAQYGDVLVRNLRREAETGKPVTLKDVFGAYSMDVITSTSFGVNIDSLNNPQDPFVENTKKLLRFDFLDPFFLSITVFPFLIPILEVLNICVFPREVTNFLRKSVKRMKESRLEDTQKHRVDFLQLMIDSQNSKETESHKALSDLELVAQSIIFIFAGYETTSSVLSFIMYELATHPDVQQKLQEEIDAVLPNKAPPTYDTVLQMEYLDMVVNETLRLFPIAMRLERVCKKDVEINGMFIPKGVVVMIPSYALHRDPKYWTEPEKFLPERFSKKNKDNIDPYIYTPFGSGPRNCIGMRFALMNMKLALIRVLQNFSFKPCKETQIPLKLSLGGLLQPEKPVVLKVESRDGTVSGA", "test": "Cytochrome P450 family 3 subfamily A member 4 (CYP3A4) small molecule antagonists: luciferase qHTS assay (AID 1645841; active means well fitted curve in the direction sought with a large enough effect in the repeat runs; an effect the other way counts as inactive or inconclusive; further: nearly all actives have a fitted effect of over 45% in size)", "summary_of_the_method": "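Luminescent CYP3A4 activity readout: compounds plus enzyme-substrate mix 10 min at room temperature, reaction started with NADPH regenerating system for 1 h, stopped with detection reagent, read after 20 min. Ketoconazole served as control.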"}, "[4]": {"test": "Primary qHTS for inhibitors of nuclear receptor binding SET domain protein 2 (NSD2) in an isogenic RCH-ACV NSD2 p.E1099K mutant (9B) (AID 1645876); further: nearly all actives have a fitted effect of over 70% in size"}, "[5]": {"target": "Cytochrome P450 2D6 (Homo sapiens) (UniProt P10635)", "sequence (P10635 whole entry, looked up)": "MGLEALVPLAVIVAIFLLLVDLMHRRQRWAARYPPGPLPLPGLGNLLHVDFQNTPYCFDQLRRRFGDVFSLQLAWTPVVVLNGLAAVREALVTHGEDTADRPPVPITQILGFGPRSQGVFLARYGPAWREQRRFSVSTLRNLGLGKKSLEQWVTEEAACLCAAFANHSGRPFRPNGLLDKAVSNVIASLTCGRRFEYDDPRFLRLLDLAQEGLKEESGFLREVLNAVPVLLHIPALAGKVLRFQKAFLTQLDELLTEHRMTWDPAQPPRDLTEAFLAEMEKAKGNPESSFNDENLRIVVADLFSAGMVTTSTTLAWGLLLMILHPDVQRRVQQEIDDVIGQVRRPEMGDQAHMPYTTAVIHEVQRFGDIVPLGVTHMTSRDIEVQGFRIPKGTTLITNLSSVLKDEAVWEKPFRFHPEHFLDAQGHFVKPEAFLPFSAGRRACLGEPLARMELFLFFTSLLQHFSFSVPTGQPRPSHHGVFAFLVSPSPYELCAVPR", "test": "Cytochrome P450 family 2 subfamily D member 6 (CYP2D6) small molecule antagonists: luciferase biochemical (cell-free) qHTS assay (AID 1645840; active means well fitted curve in the direction sought with a large enough effect in the repeat runs; an effect the other way counts as inactive or inconclusive; further: potency means the concentration at half of the fitted maximal effect; nearly all actives have a fitted effect of over 55% in size)", "summary_of_the_method": "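P450-Glo CYP2D6 system: proluciferin substrate converted by enzyme to luciferin, read by luminescence proportional to activity. Enzyme-substrate mix with compound 10 min at room temperature, then NADPH regeneration 1 h before detection reagent.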"}, "[6]": {"test": "Primary qHTS for inhibitors of nuclear receptor binding SET domain protein 2 (NSD2) in an RCH-ACV wild type WT cells (2C) (AID 1645877); further: potency means the concentration at half of the fitted maximal effect; nearly all actives have a fitted effect of over 70% in size"}},
  "note": "Inconclusive results are not listed. Entries that show only a call come without a potency. Calls of active or inactive are those of the source. Unless noted, the call rests on the fitted dose curve; in most records, active means well fitted curve in the direction sought with a large enough effect; inconclusive means small, poorly fitted or top-dose-only effect, or another doubt; inactive means no such curve, though single readings can be large; an effect the other way counts as inactive or inconclusive.",
  "data": [
    {"smiles": "O=C(Nc1ccn(Cc2ccc(O)cc2C(F)(F)F)n1)c1c(F)cccc1F", "values": [
      {"measurement": "Potency", "setting": "[1]", "result": "inactive"},
      {"measurement": "Potency", "setting": "[2]", "result": "6.01 µM (active)"}
    ]},
    {"smiles": "COc1ccc(C#Cc2ccc(C(=O)N3CCC[C@@H](CO)C3)cc2)cc1", "values": [
      {"measurement": "Potency", "setting": "[1]", "result": "inactive"},
      {"measurement": "Potency", "setting": "[2]", "result": "21.3 µM (active)"}
    ]},
    {"smiles": "CN1CCN(C2=Nc3ccccc3Nc3ccc(Cl)cc32)CC1", "values": [
      {"measurement": "Potency", "setting": "[1]", "result": "inactive"},
      {"measurement": "Potency", "setting": "[2]", "result": "13.5 µM (active)"}
    ]},
    {"smiles": "C[C@@H](O[C@H]1OCCN(Cc2nn(P(=O)(O)O)c(=O)[nH]2)[C@H]1c1ccc(F)cc1)c1cc(C(F)(F)F)cc(C(F)(F)F)c1", "values": [
      {"measurement": "Potency", "setting": "[1]", "result": "inactive"},
      {"measurement": "Potency", "setting": "[2]", "result": "13.1 µM (active)"}
    ]},
    {"smiles": "COc1cc(N2CCOCC2)ccc1NC(=O)c1csc(-c2cccnc2)n1", "values": [
      {"measurement": "Potency", "setting": "[1]", "result": "inactive"},
      {"measurement": "Potency", "setting": "[2]", "result": "inactive"}
    ]},
    {"smiles": "Cc1ccc(-c2cn3c4c(sc3n2)CCCC4)cc1", "values": [
      {"measurement": "Potency", "setting": "[1]", "result": "inactive"},
      {"measurement": "Potency", "setting": "[2]", "result": "16.9 µM (active)"}
    ]},
    {"smiles": "COC(=O)c1sccc1S(=O)(=O)Nc1ccc(Nc2ccccc2)cc1OC", "values": [
      {"measurement": "Potency", "setting": "[1]", "result": "inactive"},
      {"measurement": "Potency", "setting": "[2]", "result": "2.39 µM (active)"}
    ]},
    {"smiles": "O=S(=O)(Nc1cc(Cl)c(Oc2cnc3ccccc3c2)c(Cl)c1)c1ccc(Cl)cc1Cl", "values": [
      {"measurement": "Potency", "setting": "[1]", "result": "inactive"},
      {"measurement": "Potency", "setting": "[2]", "result": "3.01 µM (active)"}
    ]},
    {"smiles": "c1ccc(-c2cnn3cc(-c4ccc(OCCN5CCOCC5)cc4)cnc23)cc1", "values": [
      {"measurement": "Potency", "setting": "[1]", "result": "inactive"},
      {"measurement": "Potency", "setting": "[2]", "result": "3.38 µM (active)"}
    ]},
    {"smiles": "CN(C)c1ccnc2sc3c(=O)n(N4CCCCCC4)cnc3c12", "values": [
      {"measurement": "Potency", "setting": "[1]", "result": "inactive"},
      {"measurement": "Potency", "setting": "[2]", "result": "7.56 µM (active)"}
    ]},
    {"smiles": "O=C(NCc1ccccc1)c1ccc2c(=O)n(-c3cccc(C(F)(F)F)c3)c(=S)[nH]c2c1", "values": [
      {"measurement": "Potency", "setting": "[1]", "result": "inactive"},
      {"measurement": "Potency", "setting": "[3]", "result": "inactive"},
      {"measurement": "Potency", "setting": "[2]", "result": "10.7 µM (active)"},
      {"measurement": "Potency", "setting": "[4]", "result": "inactive"}
    ]},
    {"smiles": "COc1ccc2nc3n[nH]c(C)c3c(NCCOCCO)c2c1", "values": [
      {"measurement": "Potency", "setting": "[1]", "result": "50.1 µM (active)"},
      {"measurement": "Potency", "setting": "[5]", "result": "9.52 µM (active)"},
      {"measurement": "Potency", "setting": "[6]", "result": "3.25 µM (active)"}
    ]}
  ]
}
